Experimental data from PubChem BioAssay (NCATS).
“And” between values parts separate entries of the source, which are not always exact repeats. Identical values can stand only once. Results filed as inconclusive are left out. Entries that show only a call come without a potency. The source made the active and inactive calls. Unless noted, the call rests on the fitted dose curve; in most records, active means well fitted curve in the direction sought with a large enough effect; inconclusive means small, poorly fitted or top-dose-only effect, or another doubt; inactive means no such curve, though single readings can be large; an effect the other way counts as inactive or inconclusive.

Tests used:
[1] = qHTS assay for small molecule antagonists of peroxisome proliferator-activated receptor delta signaling (AID 588535); details: HEK293T PPARd-UAS-bla, beta-lactamase FRET ratio, 18 h; 460 nm channel;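 further: cells co-treated with a PPAR-delta agonist as stimulator during compound exposure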
Method in brief: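 Beta-lactamase reporter read-out (405 nm excitation, 460/530 nm emission) after CCF4 loading for 2 hrs at RT. HEK293T PPAR-delta-UAS-bla cells, 2% charcoal/dextran FBS, compounds for 18 hrs at 37 C. Hill fit gave IC50 and efficacy.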

[2] = biological target: Peroxisome proliferator-activated receptor gamma (Homo sapiens) (UniProt P37231); experiment: qHTS assay for small molecule antagonists of peroxisome proliferator-activated receptor gamma signaling (AID 588537; active means well fitted inhibition curve with a large enough effect in the signal ratio, with a control signal flat, not every such curve was filed as active; the % refers to the signal ratio; further: potency means the concentration at half of the fitted maximal effect); details: HEK293 PPARg-UAS-bla, beta-lactamase ratio, antagonist mode; series mostly up to 76.8 µM
Chain of Peroxisome proliferator-activated receptor gamma (Homo sapiens) (P37231 whole entry, looked up): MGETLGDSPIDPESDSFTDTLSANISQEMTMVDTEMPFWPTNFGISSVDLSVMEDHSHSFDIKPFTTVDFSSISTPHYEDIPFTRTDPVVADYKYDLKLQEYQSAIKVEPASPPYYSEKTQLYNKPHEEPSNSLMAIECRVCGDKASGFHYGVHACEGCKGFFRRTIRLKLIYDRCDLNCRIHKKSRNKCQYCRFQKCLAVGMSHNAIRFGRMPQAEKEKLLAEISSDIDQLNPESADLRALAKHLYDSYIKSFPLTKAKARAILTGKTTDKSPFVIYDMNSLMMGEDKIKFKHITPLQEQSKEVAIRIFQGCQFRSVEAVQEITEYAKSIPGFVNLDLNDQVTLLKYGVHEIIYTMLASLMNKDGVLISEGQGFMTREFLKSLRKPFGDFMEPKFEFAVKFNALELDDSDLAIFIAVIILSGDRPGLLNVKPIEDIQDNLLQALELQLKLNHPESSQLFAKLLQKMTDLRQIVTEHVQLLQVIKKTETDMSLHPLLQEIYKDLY
Method in brief: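 Read-out: CCF4 fluorescence (ex 405, em 460/530 nm) after 2 h at RT. Cells were HEK293 carrying a UAS-bla reporter and treated 16 h at 37 C with compound plus rosiglitazone (50 nM final). Normalized to rosiglitazone and DMSO.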

[3] = qHTS assay to identify small molecules that stimulate interleukin-8 (IL-8) secretion (AID 651758; active means well fitted activation curve with a large enough effect in the signal ratio; the % refers to the signal ratio); details: HTRF ratio (665/615); series mostly up to 92.2 µM
Method in brief: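 Compounds are added to THP-1 cells (2000 per well) and left 16 hrs at 37 C. A labeled anti-IL-8 antibody pair is then added, and IL-8 secretion is measured by time-resolved FRET after 1-3 hrs at room temperature.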

[4] = biological target: ATP-dependent 6-phosphofructokinase (Trypanosoma brucei brucei) (UniProt O15648); experiment: qHTS Assay to Find Inhibitors of T. brucei phosphofructokinase: hit validation (AID 492961);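 further: luminescence reports ADP formed as PFK phosphorylates fructose-6-phosphate with ATP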; details: T. brucei PFK, ADP-Glo luminescence; series mostly up to 51.4 µM
Chain of ATP-dependent 6-phosphofructokinase (Trypanosoma brucei brucei) (O15648 whole entry, looked up): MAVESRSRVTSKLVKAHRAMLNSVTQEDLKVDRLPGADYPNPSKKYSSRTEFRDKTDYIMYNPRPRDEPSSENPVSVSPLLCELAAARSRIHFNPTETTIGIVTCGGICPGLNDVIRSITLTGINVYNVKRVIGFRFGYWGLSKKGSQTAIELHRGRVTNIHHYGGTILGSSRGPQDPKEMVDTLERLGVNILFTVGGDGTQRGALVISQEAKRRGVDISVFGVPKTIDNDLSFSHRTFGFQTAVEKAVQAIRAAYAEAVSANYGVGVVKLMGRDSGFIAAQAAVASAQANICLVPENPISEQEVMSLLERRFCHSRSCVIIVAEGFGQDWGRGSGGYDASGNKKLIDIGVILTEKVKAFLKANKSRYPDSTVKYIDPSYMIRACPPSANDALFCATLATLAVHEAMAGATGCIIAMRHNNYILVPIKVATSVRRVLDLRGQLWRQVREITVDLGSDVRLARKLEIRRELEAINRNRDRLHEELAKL
Method in brief: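 Inhibition of parasite PFK is measured as reduced ADP formation, quantified via luciferase after ATP depletion. Assay used 0.1 mM ATP, 0.5 mM F6P, 1.25 nM enzyme, 45 min incubation.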

AS120 = experiment: qHTS profiling for inhibitors of Plasmodium falciparum proliferation (AID 504749); further: potency means the concentration at half of the fitted maximal effect; nearly all actives have a fitted effect of over 60% in size; details: P. falciparum in erythrocytes, SYBR Green DNA, 72 h; series mostly up to 28.7 µM
Method in brief: (§1)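 SYBR Green fluorescence (ex 485 nm, em 535 nm) reports parasite DNA after 72 h compound exposure of infected red cells at 0.3% parasitemia, 2.5% hematocrit; signal normalized to 0.29 uM artemisinin and vehicle wells.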

ATS189 = experiment: as above; details: P. falciparum in erythrocytes, SYBR Green DNA, 72 h; series mostly up to 28.7 µM
Method in brief: as §1

CP191 = experiment: as above; details: P. falciparum in erythrocytes, SYBR Green DNA, 72 h; series mostly up to 28.7 µM
Method in brief: as §1

P94_40 = experiment: as above; details: P. falciparum in erythrocytes, SYBR Green DNA, 72 h; series mostly up to 28.7 µM
Method in brief: as §1

TAB109 = experiment: as above; details: P. falciparum in erythrocytes, SYBR Green DNA, 72 h; series mostly up to 28.7 µM
Method in brief: as §1

TAB113 = experiment: as above; details: P. falciparum in erythrocytes, SYBR Green DNA, 72 h; series mostly up to 28.7 µM
Method in brief: as §1

W2 = experiment: as above; details: P. falciparum in erythrocytes, SYBR Green DNA, 72 h; series mostly up to 28.7 µM
Method in brief: as §1

[5] = biological target: Peroxisome proliferator-activated receptor gamma (Homo sapiens) (UniProt P37231); experiment: qHTS assay for small molecule agonists of peroxisome proliferator-activated receptor gamma signaling (AID 588536; active means well fitted curve in the direction sought with a large enough effect in the signal ratio, with a control signal flat, not every such curve was filed as active; the % refers to the signal ratio); details: HEK293 PPARg-UAS-bla, beta-lactamase ratio, 16 h, percent of rosiglitazone response, DMSO as zero; series mostly up to 76.7 µM
Method in brief: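 Compound treatment: 16 h, 37 C, HEK293 GeneBLAzer cells. Detection: CCF4, 2 h RT. Values: Hill-fit EC50, efficacy as % of 2 uM rosiglitazone.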

[6] = qHTS Assay for Identification of Small Molecule Agonists for Hypoxia Response Element Signaling Pathway (AID 914; active means well fitted activation curve with a large enough effect in the signal ratio, with a control signal flat, not every such curve was filed as active; the % refers to the signal ratio); details: ME-180 HRE-bla reporter, beta-lactamase ratio, CoCl2, 17 h; activation: stronger effect = higher value
Method in brief: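 Read-out: CCF4 FRET ratio of 460nm to 530nm emission (excitation 405nm) after 2.5 hours at room temperature, taken from HRE-bla ME-180 cells that had been exposed to compound and EC50 CoCl2 for 17 hours.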

[7] = biological target: Glucocorticoid receptor (Homo sapiens) (UniProt P04150); experiment: GR-EFC Redistribution (AID 451; calls by dose curve; further: potency means the concentration at half of the fitted maximal effect); details: CHO-K1 GR-EFC translocation, beta-gal luminescence, 2 h
Chain of Glucocorticoid receptor (Homo sapiens) (P04150 whole entry, looked up, the tested form may be a part): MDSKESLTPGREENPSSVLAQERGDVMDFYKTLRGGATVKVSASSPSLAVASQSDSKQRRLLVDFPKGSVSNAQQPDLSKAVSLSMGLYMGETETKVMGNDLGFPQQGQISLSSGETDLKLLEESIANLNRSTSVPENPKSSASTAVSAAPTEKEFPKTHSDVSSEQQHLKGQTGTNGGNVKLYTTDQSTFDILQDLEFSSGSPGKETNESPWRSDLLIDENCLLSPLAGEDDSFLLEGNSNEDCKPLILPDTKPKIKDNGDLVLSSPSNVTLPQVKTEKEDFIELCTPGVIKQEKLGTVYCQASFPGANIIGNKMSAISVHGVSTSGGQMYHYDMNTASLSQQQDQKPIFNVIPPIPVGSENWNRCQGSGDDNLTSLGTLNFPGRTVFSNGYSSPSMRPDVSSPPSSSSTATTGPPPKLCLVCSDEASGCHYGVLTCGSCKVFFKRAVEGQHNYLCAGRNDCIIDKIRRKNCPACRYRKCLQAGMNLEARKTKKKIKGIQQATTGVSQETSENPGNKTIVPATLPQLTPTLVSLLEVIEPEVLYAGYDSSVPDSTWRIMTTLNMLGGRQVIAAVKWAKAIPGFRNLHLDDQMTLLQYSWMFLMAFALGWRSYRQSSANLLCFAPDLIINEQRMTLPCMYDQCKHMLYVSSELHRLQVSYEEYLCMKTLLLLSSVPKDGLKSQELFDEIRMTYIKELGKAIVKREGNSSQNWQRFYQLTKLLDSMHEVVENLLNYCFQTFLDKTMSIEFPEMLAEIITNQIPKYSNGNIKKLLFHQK
Method in brief: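 CHO-K1 cells expressing nuclear EA and GR-ED fragments of b-gal; compounds titrated up to 46 uM final, 2 h at 37 C. GR nuclear translocation read as complemented b-gal luminescence after 1 h RT detection.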

[8] = biological target: Guanine nucleotide-binding protein G(i) subunit alpha-1 (Homo sapiens) (UniProt P63096); experiment: qHTS Assay for Inhibitors of RGS12 GoLoco Motif Activity (Green Fluorophore) (AID 879); details: Galphai1/FITC-RGS12 GoLoco peptide, fluorescence polarization; series mostly up to 57.1 µM;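 further: negative values mean loss of peptide binding seen as reduced polarization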
Chain of Guanine nucleotide-binding protein G(i) subunit alpha-1 (Homo sapiens) (P63096 whole entry, looked up): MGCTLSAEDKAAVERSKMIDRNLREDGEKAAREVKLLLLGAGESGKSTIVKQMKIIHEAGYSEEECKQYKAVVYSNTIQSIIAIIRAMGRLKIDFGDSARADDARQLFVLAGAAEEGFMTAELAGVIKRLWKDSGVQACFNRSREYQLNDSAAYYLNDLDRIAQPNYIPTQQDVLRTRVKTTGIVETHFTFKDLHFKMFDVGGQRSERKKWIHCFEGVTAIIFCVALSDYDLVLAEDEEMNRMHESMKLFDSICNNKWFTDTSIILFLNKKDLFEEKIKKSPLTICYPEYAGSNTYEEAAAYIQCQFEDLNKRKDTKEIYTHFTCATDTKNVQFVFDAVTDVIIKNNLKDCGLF
Method in brief: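 A drop in FITC polarization marked displacement of the FITC-tagged RGS12 GoLoco peptide (10 nM) from Gαi1 (50 nM). Compounds were incubated 10 min at room temperature in Tris pH 7.5 buffer containing 150 mM NaCl, 0.1 mM GDP and 0.05% NP40; unlabeled peptide titration served as control.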

[9] = qHTS Assay for Identification of Small Molecule Antagonists for NFkB Signaling Pathway (AID 895; active means well fitted inhibition curve with a large enough effect in the signal ratio, with a control signal flat, not every such curve was filed as active; the % refers to the signal ratio; further: potency means the concentration at half of the fitted maximal effect); details: NFkB beta-lactamase reporter cells, FRET ratio 460/530, stimulated with 10 pM TNF alpha; series mostly up to 38.3 µM
Method in brief: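 ME-180 NFkB-bla cells (beta-lactamase under NFkB response element), plated overnight, treated with compound then 10 pM TNF alpha (about EC50) for 5 hrs at 37 C. LiveBLAzer FRET read at 460/530 nm emission, 405 nm excitation.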

[10] = biological target: Pyruvate kinase (Leishmania mexicana) (UniProt Q27686); experiment: qHTS Validation Assay for Inhibitors of Leishmania Mexicana Pyruvate Kinase (AID 945); details: purified L. mexicana pyruvate kinase, enzyme activity, E451W mutant enzyme; series mostly up to 57.5 µM
Chain of Pyruvate kinase (Leishmania mexicana) (Q27686 2-499 E452W): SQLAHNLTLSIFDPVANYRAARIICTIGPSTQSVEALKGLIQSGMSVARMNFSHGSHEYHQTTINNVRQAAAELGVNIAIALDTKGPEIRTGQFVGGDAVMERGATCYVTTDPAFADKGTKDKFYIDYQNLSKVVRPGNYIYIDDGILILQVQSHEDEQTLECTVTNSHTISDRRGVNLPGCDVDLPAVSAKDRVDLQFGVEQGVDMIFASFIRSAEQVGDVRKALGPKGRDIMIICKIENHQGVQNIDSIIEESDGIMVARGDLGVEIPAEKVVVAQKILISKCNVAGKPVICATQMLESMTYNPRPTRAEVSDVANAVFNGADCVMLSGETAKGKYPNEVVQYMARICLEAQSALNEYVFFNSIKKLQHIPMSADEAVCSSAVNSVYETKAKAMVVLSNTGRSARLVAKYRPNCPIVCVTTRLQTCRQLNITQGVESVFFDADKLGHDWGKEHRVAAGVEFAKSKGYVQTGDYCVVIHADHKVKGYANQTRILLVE
Method in brief: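 Substrate mix (0.5 mM PEP, 0.1 mM ADP, 7 mM MgCl2, 50 mM KCl, pH 7.2 imidazole) received compound by pin tool, then 0.2 nM LmPYK E451W. After 1 h at room temperature, PKLight was added and luminescence measured.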

[11] = biological target: Pyruvate kinase PKM (Homo sapiens) (UniProt P14618); experiment: qHTS Assay for Activators of Human Muscle Pyruvate Kinase (AID 954; active means well fitted curve in the direction sought with a large enough effect, not every such curve was filed as active); details: purified human muscle pyruvate kinase, luciferase-coupled luminescence, 1 h; series mostly up to 57.5 µM
Chain of Pyruvate kinase PKM (Homo sapiens) (P14618 whole entry, looked up): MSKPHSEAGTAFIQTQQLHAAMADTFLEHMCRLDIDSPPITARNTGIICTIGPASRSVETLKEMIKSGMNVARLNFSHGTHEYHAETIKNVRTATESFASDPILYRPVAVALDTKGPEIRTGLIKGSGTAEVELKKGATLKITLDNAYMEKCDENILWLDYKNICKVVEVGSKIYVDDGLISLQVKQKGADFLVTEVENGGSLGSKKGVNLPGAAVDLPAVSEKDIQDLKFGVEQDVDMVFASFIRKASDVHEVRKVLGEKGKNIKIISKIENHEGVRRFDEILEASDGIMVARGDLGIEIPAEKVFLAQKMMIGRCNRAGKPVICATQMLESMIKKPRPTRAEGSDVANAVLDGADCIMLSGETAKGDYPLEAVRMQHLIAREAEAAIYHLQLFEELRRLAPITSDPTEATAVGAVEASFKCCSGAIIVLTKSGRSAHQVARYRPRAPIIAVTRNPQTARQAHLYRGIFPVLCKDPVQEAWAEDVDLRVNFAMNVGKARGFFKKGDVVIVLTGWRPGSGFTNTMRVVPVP
Method in brief: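 A coupled luminescent readout tracked ATP made from ADP by purified PKM2. Final conditions included 0.1 nM enzyme, PEP and ADP at 0.5 and 0.1 mM, pH 7.2 imidazole buffer with BSA, and a one-hour room-temperature reaction.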

[12] = biological target: Alpha-galactosidase A (Homo sapiens) (UniProt P06280); experiment: Counterscreen for Glucocerebrosidase Inhibitors: qHTS Assay for Human alpha-Galactosidase at pH 4.5 (AID 992); details: purified enzyme, fluorogenic substrate; series mostly up to 76.9 µM
Chain of Alpha-galactosidase A (Homo sapiens) (P06280 whole entry, looked up): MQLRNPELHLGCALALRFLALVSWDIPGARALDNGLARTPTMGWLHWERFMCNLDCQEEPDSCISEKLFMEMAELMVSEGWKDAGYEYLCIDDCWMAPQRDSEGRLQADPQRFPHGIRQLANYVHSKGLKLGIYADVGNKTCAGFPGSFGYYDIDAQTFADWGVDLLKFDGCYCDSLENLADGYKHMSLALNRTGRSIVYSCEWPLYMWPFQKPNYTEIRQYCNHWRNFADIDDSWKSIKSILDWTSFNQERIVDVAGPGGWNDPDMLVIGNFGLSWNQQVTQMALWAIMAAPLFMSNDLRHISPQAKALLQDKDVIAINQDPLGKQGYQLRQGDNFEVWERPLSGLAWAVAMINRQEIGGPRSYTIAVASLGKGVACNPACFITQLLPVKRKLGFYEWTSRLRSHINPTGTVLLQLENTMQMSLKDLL
Method in brief: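 Citrate buffer pH 4.5, Tween-20 0.005%. Enzyme 2 nM, substrate 80 uM, 20 min RT. Stop pH 10. Fluorescence Ex 365/Em 440. AC50 by Hill fit.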

[13] = biological target: alpha-glucosidase (Oryza sativa, rice) (UniProt Q653V4); experiment: Counterscreen for Glucocerebrosidase Inhibitors: qHTS Assay for Rice alpha-Glucosidase at pH 5.0 (AID 997); details: rice alpha-glucosidase enzyme activity; series mostly up to 76.9 µM
Method in brief: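 Endpoint fluorogenic assay at pH 5.0: compounds (0.7 nM to 77 uM) titrated against 4 nM rice enzyme and 400 uM 4-MU-alpha-glucoside for 20 min at room temperature; NaOH/glycine stop, read ex 365/em 440 nm, Hill-fitted AC50.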

Compound: O=C(/C=C/c1ccc(O)c(O)c1)OC1C[C@](O)(C(=O)O)C[C@@H](O)[C@H]1O (stereo not given in full)
- max response [1]: 3.46% and 31.4%

Compound: Cc1cc(O)c(C(C)(C)C)cc1Sc1cc(C(C)(C)C)c(O)cc1C
- Potency [2]: 39.8 µM (active) and 25.1 µM (active)

Compound: C=C(C)c1ccccc1
- outcome [3]: inactive

Compound: O=C=Nc1ccc(Cc2ccc(N=C=O)cc2)cc1
- max response [1]: -20% and 23.7%
- outcome [3]: inactive

Compound: CO[C@H]1/C=C/O[C@@]2(C)Oc3c(C)c(O)c4c(O)c(c5c(c4c3C2=O)NC2(CCN(CC(C)C)CC2)N=5)=NC(=O)/C(C)=C\C=C\[C@H](C)[C@H](O)[C@@H](C)[C@@H](O)[C@@H](C)[C@H](OC(C)=O)[C@@H]1C
- Potency [4]: inactive
- Potency (AS120): 12.6 µM (active)
- Potency (ATS189): 5.01 µM (active)
- Potency (CP191): 8.91 µM (active)
- Potency (P94_40): 8.91 µM (active)
- Potency (TAB109): 11.2 µM (active)
- Potency (TAB113): 7.94 µM (active)
- Potency (W2): 4.78 µM (active)

Compound: O=C1OC2(c3cc(Br)c(O)c(Br)c3Oc3c2cc(Br)c(O)c3Br)c2c(Cl)c(Cl)c(Cl)c(Cl)c21
- outcome [5]: inactive
- outcome [3]: inactive

Compound: ClC1=C(Cl)C(Cl)(Cl)C(Cl)=C1Cl
- outcome [5]: inactive
- Potency [2]: inactive

Compound: O=Cc1ccc(Cl)c(Cl)c1
- max response [1]: 20.6%
- outcome [5]: inactive

Compound: CN(C)c1ccc(C2(c3ccc(N(C)C)cc3)OC(=O)c3cc(N(C)C)ccc32)cc1
- max response [1]: -30.7%
- outcome [5]: inactive
- Potency [2]: inactive

Compound: O=C(OCC(COC(=O)c1ccccc1)(COC(=O)c1ccccc1)COC(=O)c1ccccc1)c1ccccc1
- outcome [3]: inactive

Compound: COCCCNc1nc2c(c(=O)[nH]c(=O)n2C)n1CC(O)COc1ccccc1 (stereo not given)
- activation [6]: -6.56% (inactive)

Compound: COC(=O)[C@@H](NC(=O)c1cc(-c2ccccc2)nc2ccccc12)c1ccccc1
- Potency [7]: > 46 µM (inactive)

Compound: FC(F)(F)c1cc(CO[C@@H]2CCCN[C@H]2c2ccccc2)cc(C(F)(F)F)c1
- Potency [7]: > 46 µM (inactive)
- outcome [8]: inactive
- Potency [9]: inactive
- Potency [10]: inactive
- outcome [11]: inactive
- outcome [12]: inactive
- outcome [13]: inactive

Compound: Cc1cc(/C=N\O)c(C)n1-c1ccncc1
- activation [6]: 1.93% (inactive)

Compound: C[C@H](N)C1CCC(C(=O)Nc2ccncc2)CC1 (stereo not given in full)
- Potency [7]: > 46 µM (inactive)
- outcome [8]: inactive
- Potency [9]: 7.94 µM (active)
- Potency [10]: inactive
- outcome [11]: inactive
- outcome [12]: inactive
- outcome [13]: inactive
